Assay results reported in PubChem BioAssay.

Target: NADPH oxidase 2 (Homo sapiens) (UniProt P04839)
Assay: compounds shifting NOX2 Amplex Red fluorescence – cell-based, HEK293-NOX2, PMA-stimulated, NOX inhibitor project, primary screen (AID 1159); note: test concentration not given here
Conditions: 45 min, higher = more signal, called active from +8 up or from −8 down

NADPH oxidase 2 (Homo sapiens), sequence (P04839 whole entry, looked up): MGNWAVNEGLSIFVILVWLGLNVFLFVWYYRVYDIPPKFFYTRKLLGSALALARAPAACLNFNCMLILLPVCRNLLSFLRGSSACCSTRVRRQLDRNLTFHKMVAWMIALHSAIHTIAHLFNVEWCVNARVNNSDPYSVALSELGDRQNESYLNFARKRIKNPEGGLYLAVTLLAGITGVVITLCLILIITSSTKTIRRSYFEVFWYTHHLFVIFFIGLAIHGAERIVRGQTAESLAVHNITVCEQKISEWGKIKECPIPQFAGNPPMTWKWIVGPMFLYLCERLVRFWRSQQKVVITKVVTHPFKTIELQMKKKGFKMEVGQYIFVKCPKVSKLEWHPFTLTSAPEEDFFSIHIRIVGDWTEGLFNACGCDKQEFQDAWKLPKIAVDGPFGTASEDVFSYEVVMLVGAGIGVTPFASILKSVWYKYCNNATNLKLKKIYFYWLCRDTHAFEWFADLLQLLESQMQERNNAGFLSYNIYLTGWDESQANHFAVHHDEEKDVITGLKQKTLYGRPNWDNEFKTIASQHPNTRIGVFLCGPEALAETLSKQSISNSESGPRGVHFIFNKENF

z-score, inactive:
CC(CCN1CCc2nc(-c3ccccc3)c(-c3ccccc3)cc2C1)=NO[C@H](C)c1cn([C@@H]2COC[C@H]2O)nn1 -2.96
COC(=O)[C@H]1COC(c2ccc(OCCCO)cc2)=N1 -0.257
O=C1[C@H]2[C@H]3[C@H](O)[C@H](O)CC(=NOC[C@@H](O)COCc4ccco4)[C@H]3CC[C@H]2C(=O)N1Cc1ccc2c(c1)OCO2 -0.377
CC[C@@H](c1ccccc1)n1c(=O)n2n(c1=O)[C@H]1[C@H](O)[C@@H]3O[C@@H]3C(=NOCC=C(C)CCC=C(C)C)[C@H]1CC2 2.38
C[C@@H](c1ccccc1)N1C(=O)[C@H]2[C@H]3[C@H](O)[C@H](O)CC(=NOC[C@@H](O)COCc4ccco4)[C@@H]3CC[C@H]2C1=O 0.215
CO[C@H]1O[C@H](CO)[C@@H](OC(=O)Nc2ccc3c(c2)OCO3)[C@H](OC(=O)Nc2ccccc2-c2ccccc2)[C@@H]1OC(=O)Nc1ccccc1-c1ccccc1 2.75
NCCCCCNC(=O)[C@@H]1C[C@@H]2C(=O)N3CCC[C@H]3C(=O)N2[C@@H]1c1cccc(OCCO)c1 2.41
C[C@@H]1C=CCC(=O)OC[C@H](C)C(=O)N2CCC[C@H]2C(=O)OC1 -0.49
CCCC=C(CCC)[C@@H](NC(=O)c1ccc(-c2ccccc2)cc1)c1ccc(C(=O)OC)cc1 -0.0895
CCOC(=O)[C@H](Cc1ccccc1)NC(=O)CCC1CC(OC(=O)NCc2ccc3c(c2)OCO3)CC2(CCCC(COC(=O)NCC3CCCCC3)O2)O1 (stereo not given in full) 1.51
